# Experimental data: PubChem BioAssay AID2546 (National Center for Advancing Translational Sciences (NCATS), 2010)
# Values joined by “and” are separate entries in the source; they are usually repeats but may differ in a detail not shown here. Equal entries are not always repeated. Out of some 310,000 compounds screened, about 11,000 (3.5%) were called active. About 8% were inconclusive and are not listed. For the sample, actives were picked, then their nearest neighbours and some compounds at random. A number with no mark means an inactive call. The call rests on the fitted dose curve; in most records, active means well fitted inhibition curve with a large enough effect; inconclusive means small, poorly fitted or top-dose-only effect, or effect the other way; inactive means flat fitted curve, though single readings scatter.
# Assay: VP16 counterscreen qHTS for inhibitors of ROR gamma transcriptional activity;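 further: Gal4-VP16 expression switched on by copper sulfate through the metallothionein promoter; nearly all actives have a fitted effect of over 50% in size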
# Conditions: Drosophila S2 Gal4-VP16 UAS-luciferase, luminescence, 20 h; series mostly up to 53.6 µM; activity, negative = inhibition: at the top concentration
# On the % scale 0 is the no-effect control and ±100 the full control effect; potency means the concentration at half of the fitted maximal effect.
Compound,Potency,"activity, negative = inhibition"
Cc1cccc(C(=O)NC(=S)N(C)C2CCCCC2)c1,2.24 µM (active),
CC(=O)Nc1cccc(NC(=O)CSc2nccn2Cc2ccc(F)cc2)c1,,-5.44%
O=C1N/C(=N\N=C\c2ccco2)SC1Cc1ccc(F)cc1 (stereo unspecified),4.47 µM (active),
COc1ccc(/C=N/NC(=O)C2CC2)c(OC)c1OC,,-0.0485%
CN(C)CCCN(C(=O)c1ccc(S(=O)(=O)N2CCCCCC2)cc1)c1nc2ccc(Br)cc2s1,17.8 µM (active),
C/C(=N\Nc1nc(Nc2ccccc2)nc(N2CCOCC2)n1)c1cccs1,,-25%
COc1cc(C(=O)NC(=S)NCc2ccco2)cc(OC)c1OC,6.31 µM (active),
CC(C)c1ccc(NC(=O)C2CCCN(S(=O)(=O)c3cccnc3)C2)cc1 (stereo unspecified),,12.4%
Cc1cc2oc(=O)cc(CN3CCN(Cc4ccccc4)CC3)c2cc1C,,2.41%
COc1ccc(CCNC(=O)C(=O)NCC2OCCN2S(=O)(=O)c2ccc(F)cc2)cc1OC (stereo unspecified),,1.05%
COc1ccc(NC(=O)c2cccc3c2C(=O)N(CC2CCCO2)C3)cc1OC (stereo unspecified),,5.55%
CC(C)[C@@H]1COC(c2cccc(C3=N[C@H](C(C)C)CO3)c2)=N1,,5.4%
COc1cccc(NC(=O)N2C3CCCC2CC(NC(C)=O)C3)c1 (stereo unspecified),,0.59%
CC(=O)NCCC(=O)Nc1nc(-c2ccc3c(c2)OCCO3)cs1,,-10%
CCCn1c(C(Cc2ccccc2)NC(=O)COC)nc2ccccc21 (stereo unspecified),,1.52%
Oc1c(C(c2ccccn2)N2CCOCC2)ccc2cccnc12 (stereo unspecified),2.82 µM (active),
O=C(c1ccco1)N1CCN(Cc2cccc(C(F)(F)F)c2)CC1,,-1.59%
COc1ccccc1NC(=O)c1ccc(C)s1,,6.7%
C/C(=N\NC(=O)C(N)=O)c1ccc2c(c1)OCCO2,,-20.3%
O=C(CC1C(=O)NCCN1C(=O)c1ccc([N+](=O)[O-])cc1)Nc1cccc(Cl)c1 (stereo unspecified),,-9.4%
COc1ccc(OCC(O)CNCCNc2nccc(C(F)(F)F)n2)cc1 (stereo unspecified),,-3.87%
FC(F)(F)c1nc2ccccc2nc1N/N=C/c1ccc(Cl)cc1,10 µM (active),

Compound,Potency,"activity, negative = inhibition"
Cc1ccc(NC(=S)NCc2ccccc2Cl)c(C)c1,5.01 µM (active),
CCn1c(/C=C/c2ccc([N+](=O)[O-])o2)nc2ccccc2c1=O,11.2 µM (active),
CCCCC(C(=O)NC(C)(C)C)N(Cc1ccccc1)C(=O)c1snc(C(N)=O)c1N (stereo unspecified),,12.3%
CS(=O)(=O)N1CCc2cc(C(=O)Nc3ccccc3Br)ccc21,,24.9%
CCOC(=O)C(C)Sc1nc2ccccc2c(=O)n1CC1CCCCC1 (stereo unspecified),,6.17%
Cc1ccccc1NC(=O)c1ccccc1NS(=O)(=O)c1cccc2cccnc12,,-4.15%
COc1ccc(-n2nc(C(=O)NCC(=O)N3CCCCCC3)c3ccccc3c2=O)cc1Cl,,1.85%
O=C(c1ccccc1)N1CCC(CC2CC(c3ccc(Cl)cc3)=NO2)(C(=O)NCC2CCCCC2)CC1 (stereo unspecified),,11.9%
O=S(=O)(c1ccccc1)c1nc(-c2ccccc2)oc1NCCCN1CCOCC1,,-4.1%
COc1ccc(CN2CCNC(=O)C2CC(=O)NCc2cn[nH]c2-c2ccccc2)c(F)c1 (stereo unspecified),,-5.29%
Cc1sc2ncn(CC(=O)NCCCC(=O)N(C)Cc3ccccc3)c(=O)c2c1C,,13.7%
COC(=O)Cc1ccc(NC(=S)NCc2ccccc2)cc1,31.6 µM (active),
CCN(CC(=O)NCCCN1CCOCC1)S(=O)(=O)c1cc(Cl)ccc1Cl,,8.86%
CN(c1ccccc1)S(=O)(=O)c1ccc2[nH]c(=O)[nH]c2c1,,-15.9%
CN(C)CCCn1c(=O)n(Cc2ccccc2)c(=O)c2c3c(sc21)CCCCC3,,-8.02%
O=C(CC(=O)N/N=C\c1ccc(F)cc1)NCCc1ccccc1,,-1.58%
COc1ccccc1/C=N\Nc1cc(C)nc(-n2nc(C)cc2C)n1,0.355 µM (active),
C/C(=N\Nc1ncc(Cl)cc1Cl)c1ccc(S(=O)(=O)NCc2ccco2)cc1,3.16 µM (active),
COc1ccc(C)cc1Nc1nc(-c2c(C)[nH]c3ccccc23)cs1,,-9.12%
CCOc1ccc(-c2nc(N)ncc2-c2ccccc2OC)c(O)c1,,-5.66%
Cc1cc(=O)[nH]c(Nc2cccc(Br)c2)n1,,-6.76%
COc1ccc(-c2nc(SCC(=O)N3CCCC3)n[nH]2)cc1,,0.997%

Compound,Potency,"activity, negative = inhibition"
COc1ccc2oc(C(=O)NCC(Cc3ccccc3)N(C)C)c(C)c2c1 (stereo unspecified),,-12.4%
CCOCCCn1c(SCC(=O)Nc2cc(OC)ccc2OC)nc2ccccc2c1=O,,-6.3%
COc1ccccc1C(=O)NNC(=O)CCN1C(=O)/C(=C\c2ccccc2)SC1=S,,-9.43%
CCOc1ccc(N2C(=O)CC(N(O)c3ccccc3)C2=O)cc1 (stereo unspecified),,2.07%
Cc1[nH]n(C(N)=S)c(=O)c1N=Nc1ccc(Cl)cc1Cl,2.82 µM (active),
CC1CCCCN1C(=O)CCS(=O)(=O)Cc1ccccc1 (stereo unspecified),,1.9%
CCOC(=O)c1cccnc1NC(=O)c1ccncc1,,-16%
COc1ccccc1N1CCN(S(=O)(=O)CCNC(=O)c2ccc(OC(C)C)cc2)CC1,,-17.5%
CC(=O)N(C)c1ccc(NC(=O)Nc2cccc3ccccc23)cc1,,-1.22%
COc1cc(NC(=S)NCCSc2ccc(C)cc2)cc(OC)c1,6.31 µM (active),
O=C(Nc1ccc2c(c1)nc1n2CCCCC1)c1cc(S(=O)(=O)N2CCOCC2)ccc1Cl,12.6 µM (active),
CCOc1ccccc1N1CN(Cc2ccccc2)CNC1=S,11.2 µM (active),
CCn1c(NCCc2ccc(OC)c(OC)c2)nc2c1c(=O)n(C)c(=O)n2C,,-6.82%
Cc1cc2nc(-c3ccc(NC(=O)c4cccnc4)cc3)oc2cc1C,,0.702%
O=C(NCCCN1CCCC1=O)C(=O)NCC1OCCN1S(=O)(=O)c1ccc(Br)cc1 (stereo unspecified),,20.7%
CCCc1nn2c(=O)cc(CSCC(=O)Nc3cccc(C)c3)nc2s1,,0.474%
COc1ccc(/C=N/NC(=O)c2ccc3c(c2)OCCO3)c(OC)c1,,0.751%
O=C(O)CCn1c(Cc2ccccc2)nc2ccccc21,,-6.39%
COc1ccc(S(=O)(=O)Nc2cccnc2)c(Cl)c1Cl,,-4.29%
COc1ccc(Nc2ncnc3sc(C)cc23)cc1,,-8.4%
COC(=O)c1ccc(NC(=S)NN2CCOCC2)cc1,,-5.05%
CSCCC(NC(=O)c1ccc(=O)n(C)n1)c1nc2ccccc2[nH]1 (stereo unspecified),,3.34%

Compound,Potency,"activity, negative = inhibition"
Cc1csc(NC(=O)CSc2nnc(-c3cccnc3)o2)n1,,-3.93%
c1ccc(-c2nc(NCc3ccco3)c3ccccc3n2)cc1,,-86.1%
O=S(=O)(c1cccc(Cn2nnc(-c3ccc(F)cc3)n2)c1)N1CCOCC1,11.2 µM (active),
S=C(NCCc1ccccc1)N1CCCCC1,,-1.99%
COc1cccc(CNc2nc(C(F)(F)F)nc3ccccc23)c1,,-10.5%
Cc1onc(C(=O)NN)c1C(=O)N1CCN(C(c2ccccc2)c2ccccc2)CC1,,-9.37%
Cc1ccc(-c2cc(C(=O)NN)n[nH]2)o1,,-7.13%
O=C(Cc1ccccc1)NCc1ccc(F)cc1,,2.04%
COc1cccc(-c2noc(C3CCCN(C(=O)c4ccc(F)cc4)C3)n2)c1 (stereo unspecified),,24.3%
Nc1cc(N)nc(SCc2cccc(F)c2)n1,,12.2%
COc1ccc(C(=O)O/N=C(\N)Cc2ccc(Cl)cc2Cl)cc1OC,7.08 µM (active),
O=C(CN(CC1CCCO1)C(=O)CNS(=O)(=O)c1ccc(Cl)cc1)NCc1ccccc1 (stereo unspecified),,-2.89%
CCOc1cc(/C=C/c2nc3ccccc3c(=O)[nH]2)cc(Br)c1OC,,-2.15%
CCC1Sc2ccc(S(=O)(=O)CCC(=O)NCc3cccs3)cc2NC1=O (stereo unspecified),,-3.04%
Cc1ccc(C)c(N2CCN(C(=O)CCCn3c(=O)c4cccn4c4cccnc43)CC2)c1,,-5.07%
CCN(CC)CCn1c(/N=C/c2cc(Br)ccc2O)nc2ccccc21,6.31 µM (active),
COc1ccc(N(C(=O)c2cccnc2)S(=O)(=O)c2ccc(OC)c(OC)c2)cc1,,-4.37%
Cc1n[nH]c(=O)n1-c1ccc(C(C)C)cc1,,6.72%
CCSc1nc2sc3c(c2c(=O)n1-c1ccc(C)cc1)CCN(C)C3,,-1.82%
COc1ccc(OC)c(C(C)NC(=S)Nc2ccc(S(=O)(=O)Nc3ncccn3)cc2)c1 (stereo unspecified),,10.8%
CCOc1ccccc1NS(=O)(=O)c1c[nH]c(C(=O)OC)c1,,0.313%
O=[N+]([O-])c1ccccc1N/N=C1\CCc2ccccc21,,7.72%

Compound,Potency,"activity, negative = inhibition"
COc1ccc(CN(C)C(=O)Cc2ccsc2)c(OC)c1OC,,-2.7%
COc1cc(NS(=O)(=O)c2ccc3ccccc3c2)c2ncccc2c1,708 nM (active) and 562 nM (active),
Cc1cnc(C(=O)Oc2cccc(Cl)c2Cl)cn1,,-15.1%
Cc1cc(C)n(CC(O)COc2ccc(C(C)(C)C)cc2)n1 (stereo unspecified),,2.58%
CCc1ccc(NC(=O)Cn2nc(C)c([N+](=O)[O-])c2C)cc1,,6.54%
COc1cc(/C=N/Nc2nn3cnnc3c3ccccc23)cc(OC)c1OC,,-27%
CCCOc1ccc(-c2nc(N)n[nH]2)cc1,,-8.77%
NC(=O)c1c(NC(=O)c2ccccc2)sc2c1CCCC2,,2.02%
Nc1nnn(CC(=O)N/N=C/c2ccc(O)cc2)n1,,1.16%
COc1ccc(CCNC(=O)CN2C(=O)CCSc3ccccc32)c(OC)c1,,3.66%
COC(=O)c1ccc(CN2CCCC(C(=O)Nc3cccc(-n4cnnn4)c3)C2)cc1 (stereo unspecified),,-0.887%
Cc1cc(C)n(-c2nc(SCC(=O)N3CCCC3)c3c4c(sc3n2)CCCC4)n1,10 µM (active),
CCCCc1nc2cc(C(=O)NCCc3cnn(C)c3)ccc2o1,,-4.88%
CCn1cc(C(=O)NCC(=O)NC(C)(C)CO)c(=O)c2cc3c(cc21)OCO3,,-2.53%
CCc1ccc(C(=O)NC(=S)Nc2ccccc2N2CCOCC2)cc1,3.16 µM (active),
CCOC(=O)c1c(C)[nH]c(C)c1S(=O)(=O)N(C)CC(=O)Nc1ccccc1C,,0%
O=C(CNc1cccc(S(=O)(=O)N2CCCCC2)c1)Nc1ccccc1F,,-17.1%
COc1cc2c(cc1OC)CN(C(=O)c1cc(S(=O)(=O)N3CCCCC3)ccc1Cl)CC2,,6%
